The record followed here is PubChem BioAssay AID504916 (The Scripps Research Institute Molecular Screening Center, 2011).

For the assay, the target named is 5-hydroxytryptamine receptor 5A (Homo sapiens) (UniProt P47898). Kind of assay: inverse agonism at human 5-HT5A receptor – cell-based, luminescence, confirmation (AID 504916).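 Note: 0% = cells with DMSO and 100% = no cells with DMSO.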 To be noted: HTR5A-expressing cells, at 9.3 µM, stronger effect = higher value.

The other results are listed elsewhere or left out. Unmarked numbers belong to inactive results. The rule behind the calls is not given here.

Sequence of 5-hydroxytryptamine receptor 5A (Homo sapiens) (P47898 whole entry, looked up): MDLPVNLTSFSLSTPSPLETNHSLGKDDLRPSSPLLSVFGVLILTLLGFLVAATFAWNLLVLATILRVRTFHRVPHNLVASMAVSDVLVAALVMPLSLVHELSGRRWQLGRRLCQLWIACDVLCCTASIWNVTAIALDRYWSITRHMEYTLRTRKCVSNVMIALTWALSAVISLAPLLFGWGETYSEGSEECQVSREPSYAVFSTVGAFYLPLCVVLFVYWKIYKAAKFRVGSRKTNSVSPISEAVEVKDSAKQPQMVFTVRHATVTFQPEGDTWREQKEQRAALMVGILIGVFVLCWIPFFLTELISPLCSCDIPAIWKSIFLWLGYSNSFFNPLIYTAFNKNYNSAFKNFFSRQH

As usually defined, the inhibition is the change of the read-out against control, counted positive when it falls. As for `O=C(/C=C/c1ccc(Cl)c([N+](=O)[O-])c1)c1ccc(O)cc1`, the inhibition is -8.27%.

In the case of `CCOC(=O)NC(=O)C(=CNc1cccc(OC)c1)C(=O)NC(=O)OCC`, the inhibition was -98.8%.

Take `Cc1cc(C)n(-c2ccc(Cl)c(C(=O)O)n2)n1`: the inhibition is -6.82%.

As to `CCCCCCCCc1c(O)nc(-n2[nH]c(C)c(CCO)c2=O)[nH]c1=O`, the inhibition is -15.1%.

Regarding `Cc1noc(C)c1COc1cccc(C(=O)Nc2cccnc2)c1`, the inhibition is 4.42%.

On to `COc1ccc(-c2nnc(SC(C)C(=O)NC3CC3)o2)cc1` (configuration not stated), for which the inhibition was 1.03%.

Take `O=c1ccc2c(-c3ccccc3S(=O)(=O)O)c3ccc(O)c(O)c3oc-2c1O`: the inhibition is -16.7%.
